Source: the supplement of paper PMC6555819

How the values were obtained:
Test in all cases: PBM binding z-score (relative to random genomic background probes); higher = stronger binding; sequences stand for … in GC…GCGATTGACAGCGTAGAATGAAGG
[1] = system: RARb homodimer (NR concentration 270 nM)
Outline: (§1)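 Binding z-scores were set against random background probes. The data came from custom Agilent 4×180K protein-binding microarrays carrying double-stranded probes with 34-nt variable regions, incubated 1 h with ligand-free nuclear receptor dimers. Partner-specific antibodies detected binding, and scanned fluorescence was regression-normalized.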

[2] = system: RARg:RXRa (NR concentration 270 nM, RXRa partner concentration 90 nM)
Outline: as §1

[3] = system: RARg homodimer (NR concentration 270 nM)
Outline: as §1

[4] = system: RXRa DBDmut IVT, anti-RXR (DBD mutation: RXRa K156A/R161A, NR concentration 90 nM)
Outline: as §1

[5] = system: RXRa homodimer (NR concentration 180 nM)
Outline: as §1

[6] = system: THRa:RXRa (NR concentration 90 nM, RXRa partner concentration 90 nM)
Outline: as §1

[7] = system: THRa homodimer (NR concentration 90 nM)
Outline: as §1

[8] = system: VDR homodimer (NR concentration 270 nM)
Outline: as §1

| Sequence | PBM binding z-score [1] | PBM binding z-score [2] | PBM binding z-score [3] | PBM binding z-score [4] | PBM binding z-score [5] | PBM binding z-score [6] | PBM binding z-score [7] | PBM binding z-score [8] |
| --- | --- | --- | --- | --- | --- | --- | --- | --- |
| CTGACTGGGGCAAGGTTACCATAACGCACAGCCA | 1.54 | 1.43 | 1.43 | 0.0299 | 1.28 | 1.52 | 0.417 | 0.129 |
| ATCTATAGGTAAAGATAGTTCAGTGAATGCAAAT | 1.07 | 0.887 | 0.972 | 0.0561 | 0.775 | 0.89 | 0.0462 | 0.507 |
| ACTCAAAGTTCACTAGGTAACGTAAGATTCAGCT | 3.65 | 4.84 | 5.79 | 4.63 | 3.51 | 2.22 | 0.585 | 4.45 |
| ATCTCTAGGTAATCAAGTTCAGTGAATGCCGAAC | 1.24 | 0.838 | 0.72 | 0.825 | 0.439 | 1.26 | 0.487 | 2.59 |
| GCTATTAGTTGAGAGGGCAACCGAATGATTCTCG | 1.14 | 0.913 | 1.01 | 0.884 | 0.882 | 0.555 | -0.117 | 0.435 |
| GATACAGGGTCAGCTAGAGGCCAGAGAATGGAAA | 3.39 | 6.83 | 5.12 | 1.73 | 4.78 | 3.35 | 0.483 | 0.71 |
| ATCTCTAGGTAAACATAGTTCAGTGAATGCAAAT | 1.42 | 0.884 | 0.928 | -0.105 | 0.495 | 1.07 | 0.425 | 0.447 |
| AGAACGAGGGCACGCTGAGTTGATATCAGAGTAG | 1.18 | 2.05 | 2.32 | 2.08 | 1.32 | 1.89 | -0.269 | 1.71 |
| CTACCAAGGTGAACAAGGCCGTTGATTACTATTC | 0.956 | 0.749 | 0.894 | 0.53 | 0.695 | 2.18 | 1.08 | 0.0898 |
| CAAACTAGGACACGAAAGGTCAAAGTCGAATGAC | 4.86 | 5.9 | 5.66 | 1.45 | 6.74 | 4.08 | 1.94 | 2.91 |
| CCTGCTAGGCCAATGGTCAGCTAAAGCAGCTCGC | 0.323 | -0.216 | 0.173 | -0.154 | -0.899 | -0.489 | -0.709 | -0.962 |
| ATCTCTAGGTAACAAGTTCAGTAAAAGAGAGGAC | 2.18 | 1.21 | 1.6 | 1.08 | 1.1 | 1.85 | 1.12 | 2.15 |
| CATAGCAGGCCAATCTGGGTCACTCAAGGCTTGA | 1.85 | 1.44 | 1.57 | -0.0976 | 1.09 | 3.69 | 0.366 | -0.0851 |
| CGTCCAAGTTCATAGGAGGTCAGTGAAGACAGAT | 4.1 | 4.63 | 5.14 | 4.98 | 3.69 | 4.73 | 1.52 | 6.53 |
| CCAGACAGGTGAAAGGTGACTCAGTCTGGTACGC | 1.63 | 2.35 | 1.15 | -0.229 | 3.18 | 1.44 | 0.239 | 0.14 |
| ACTCGGAGGACAAAGGTCAGACCTACGCCAGTGA | 4.02 | 6.08 | 5.29 | 1.23 | 5.81 | 3.5 | 0.604 | 1.81 |
| GGAACGAGGGCTAGTTGATAGCAGAGTTTGATGG | -0.317 | -0.308 | -0.0732 | 0.278 | -0.467 | -0.749 | -1.03 | -0.367 |
| CCTACTGGGGCAAGGTTACCATAACGCACAGCCA | 1.26 | 1.22 | 1.37 | -0.688 | 1.02 | 1.14 | 0.409 | 0.0551 |
| CGTCCAAGGTCATAGCAGGTCAGTGAAGACAGAT | 4.65 | 6.19 | 6.53 | 3.91 | 5.72 | 4.99 | 2.79 | 3.76 |

| Sequence | PBM binding z-score [1] | PBM binding z-score [2] | PBM binding z-score [3] | PBM binding z-score [4] | PBM binding z-score [5] | PBM binding z-score [6] | PBM binding z-score [7] | PBM binding z-score [8] |
| --- | --- | --- | --- | --- | --- | --- | --- | --- |
| CAAACTAGGTCACGAAAGGACAAAGTCGAATGAC | 4.13 | 5.37 | 6.43 | 1.59 | 4.1 | 4.56 | 1.59 | 1.06 |
| GATACCGGGTCAGCTAGAGGCCAGAGTATGGAAA | 2.63 | 5.9 | 3.71 | -0.115 | 2.83 | 2.64 | 0.0916 | -0.166 |
| AATACAGGGTCACTAGGCCTGAGTAGGTACGAAT | 3.04 | 4.82 | 4.35 | 2.53 | 5.28 | 3.13 | 0.975 | 1.81 |
| TGAATGAGGTTATACGATCAGGGAACGTTGCAAA | 0.016 | 1.31 | 1.01 | 0.956 | 2.06 | 1.8 | 0.24 | 0.274 |
| CGAACTAGGTCATTGATAGGACAGTGAATAGTAA | 2.83 | 4.58 | 4.22 | 2.29 | 2.34 | 2.61 | 0.97 | 1.35 |
| TCTTGTCGATCAAGCAGGTTAAGAAAGCCTGAGT | 0.296 | -0.133 | -0.273 | 0.138 | 0.0791 | 0.127 | -0.374 | -0.0959 |
| GCGACTGGGGCATCAGCAGGTGACCATAACTTAA | 0.835 | 0.367 | 0.374 | -0.296 | -0.0343 | 0.956 | -0.08 | -0.617 |
| TTACCAAGGTGAAGGACGTTGATCCCTCTGTAGA | 0.644 | 0.43 | 0.524 | -0.216 | 0.672 | 1.66 | 0.562 | -0.106 |
| GCTGCTATGTCAGGTTGGTCAGCTAACGGGTACG | 0.477 | -0.153 | 0.0688 | 0.041 | -0.315 | -0.187 | -0.332 | -0.186 |
| CCTTACGGGTCACGAGGCTATAGCACGACGAGCG | 3.24 | 5.45 | 5 | 0.992 | 6.22 | 3.16 | 0.466 | 0.849 |
| GCGACTGGGGCATCAGCAGGTTACCATCACTTAA | 0.92 | 0.879 | 0.45 | -0.0239 | 0.259 | 0.783 | 0.0403 | -0.183 |
| ACAGACAGGGGATGAAGGTAACTCAGGCTATCAT | 0.714 | 0.0982 | 0.418 | 0.422 | 0.188 | 0.765 | 0.491 | -0.173 |
| TGAATGAGGTTAAAGATCAAGGAACGTGGCGTCG | 0.599 | 2.57 | 1.35 | 1.24 | 4.06 | 2.41 | 0.289 | 0.251 |
| CCGACTGGGGCAAAGGTTACCAAACTCAGTACGA | 2.24 | 3.53 | 1.67 | -0.134 | 3.74 | 1.98 | -0.144 | 0.318 |
| ATCGAAAGGTCGAGGTTAGTATAGAGAAAGGGAA | 2.8 | 4.49 | 4.52 | 1.18 | 4.37 | 2.51 | 0.341 | 0.514 |
| CAAACTAGGTCAAAGGTCAAAGTGGAGCCAACCA | 4.96 | 8.91 | 7.43 | 3.12 | 10.1 | 4.71 | 1.88 | 3.27 |
| TCTCGGAGGACACGAAGGTCAGGGCTTTCCAGAG | 4.09 | 3.4 | 3.91 | 0.802 | 2.43 | 3.13 | 1.27 | 1.16 |
| CCTCGGAGGCCAACAGGAGGTCAGAGCTGCCAGA | 3.63 | 4.76 | 3.41 | -0.221 | 2.34 | 2.41 | 0.431 | 0.821 |
| CACCCTAGGTCAGGGCCAGTATAGGAGGAACGTT | 2.67 | 3.33 | 3.69 | -0.329 | 1.99 | 2.23 | 0.911 | -0.219 |

| Sequence | PBM binding z-score [1] | PBM binding z-score [2] | PBM binding z-score [3] | PBM binding z-score [4] | PBM binding z-score [5] | PBM binding z-score [6] | PBM binding z-score [7] | PBM binding z-score [8] |
| --- | --- | --- | --- | --- | --- | --- | --- | --- |
| TCGAGTAGGTTACCAATGGGGCGTTCAGCTTTCT | 0.227 | 0.184 | 0.225 | 0.454 | 0.239 | -0.0946 | -0.39 | -0.531 |
| TCTAGTAGATCAAGCAGGTTAAGAAAGCCTGAGT | -0.158 | -0.256 | -0.373 | 0.554 | 0.16 | 0.0974 | -0.707 | -0.397 |
| GCTAGAAGGCCATTTGGGTCACTCAATGACGGGC | 2.47 | 1.61 | 2.24 | 0.256 | 1.05 | 2.42 | 0.686 | 1.05 |
| TCATATAGGTAAATGCTTGGTGAAAGTCCGATCT | 0.222 | 0.052 | 0.0294 | 1.52 | 0.692 | 0.0324 | 0.34 | 0.414 |
| TCTCGGAGGACACGAAAGGTAAGAGCTCGACATC | 0.782 | 0.65 | 1.6 | 0.729 | 0.0654 | 2 | 0.0945 | -0.863 |
| GCTAGCAGGCCTTTTGGGTCACTCAATGACGGGC | 1.39 | 0.621 | 0.516 | -0.579 | 0.552 | 2.11 | 0.611 | -0.536 |
| TCTCGGAGGACACGAAGGTCTGAGCTTTCCAGAG | 0.657 | 0.331 | 1.01 | 0.323 | -0.0356 | 1.12 | 0.262 | -0.384 |
| CAAATTAGGTCAAGAGGTCAAAGTCCGCTTCCCG | 5.68 | 8.43 | 7.88 | 3.08 | 8.85 | 4.42 | 2.88 | 5.32 |
| CGTAGCAGGCCAATCTGGGTCACTCAAGGCTTGA | 1.95 | 0.96 | 1.26 | 0.317 | 0.616 | 3.65 | 0.645 | -0.295 |
| ATATGTAGGTTAAGGGTCGTTCAGGTTGGTTCGC | 2.6 | 2.82 | 1.63 | 1.64 | 3.9 | 2.48 | 1.75 | 2.58 |
| AGTCAAAGTTCAGGACGAGGTAACGTCAAGCACG | 3.13 | 4.98 | 4.9 | 2.71 | 3.29 | 3.98 | 1.52 | 2.33 |
| CCGACTGTGGCAAGGTTACCATAACGCACAGCCA | 1.13 | 0.293 | 0.461 | 0.0244 | 0.97 | 1.2 | 0.526 | 0.243 |
| GCGACTGGGTCATCAGCAGGTTACCATAACTTAA | 2.55 | 4.89 | 3.53 | 0.877 | 3.03 | 2.88 | 0.268 | 0.085 |
| TGAATGAGGTTATAAGATCAGGGCACGTTGCAAA | 1.02 | 1.74 | 1.28 | 0.591 | 2.05 | 2.4 | 0.785 | 0.892 |
| CAAACTAGGTCACGAAAGGTGAAAGTCGAATGAC | 4.73 | 5.68 | 6.37 | 1.59 | 5.25 | 4.82 | 1.92 | 0.591 |
| TCTATTAGTTGAAGGGCAGCCGACGAGTCCGTTT | 0.841 | 0.303 | 0.318 | 1.74 | 0.258 | 0.00646 | 0.0713 | 1.27 |
| CGTCCAAGGTTAATGCTAGGTCAGTGAAAGCATT | 3.14 | 4.63 | 2.64 | 1.27 | 1.78 | 3.44 | 1.31 | 0.435 |
| TTACCAAGGTGAAAGGCCGTTGATGCACGCCTTG | 1.1 | 0.963 | 0.384 | -0.3 | 1.3 | 1.45 | 0.31 | -0.0991 |
